Laboratory results reported in the supplement of paper PMC4466140.

B1: unnamed (peptide)
chain: PLQSKIPMLPSRRTM
B2: unnamed (peptide)
chain: GATNNAPTLPKRKNP
B3: unnamed (peptide)
chain: QLLNPNRRAPRRPLS

Target: AgAbp1
Experiment: SPOT peptide array binding signal intensity (averaged, normalized) (arbitrary units (background-subtracted, floor 0; scale differs between SH3 domains)); higher = stronger binding of the SH3 domain to the peptide
In short: (§1)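 Peptides were synthetic 15-mers on cellulose membranes, with every cysteine replaced by serine. They were incubated overnight at 4°C with GST-SH3 domains from four yeast species at 10 μg/ml in TBS-based blocking buffer. Binding signal, the replicate-averaged normalized and background-subtracted spot intensity, is in arbitrary units that differ between domains.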

Binder | SPOT peptide array binding signal intensity
B1 | 98.5
B2 | 94.5
B3 | 104

Target: AgBbc1
Experiment: as above
In short: as §1

Binder | SPOT peptide array binding signal intensity
B1 | 267
B2 | 80.5
B3 | 451

Target: AgBem1-D1
Experiment: as above
In short: as §1

Binder | SPOT peptide array binding signal intensity
B1 | 26.5
B2 | 15
B3 | 328

Target: AgBzz1-D1
Experiment: as above
In short: as §1

Binder | SPOT peptide array binding signal intensity
B1 | 48
B2 | 60.2
B3 | 59

Target: AgBzz1-D2
Experiment: as above
In short: as §1

Binder | SPOT peptide array binding signal intensity
B1 | 9
B2 | 21
B3 | 45

Target: AgCyk3
Experiment: as above
In short: as §1

Binder | SPOT peptide array binding signal intensity
B1 | 3
B2 | ≤ 0
B3 | 2

Target: AgFus1
Experiment: as above
In short: as §1

Binder | SPOT peptide array binding signal intensity
B1 | 98.5
B2 | 15.5
B3 | 158

Target: AgHof1
Experiment: as above
In short: as §1

Binder | SPOT peptide array binding signal intensity
B1 | 211
B2 | 32.9
B3 | 89.8

Target: AgHse1
Experiment: as above
In short: as §1

Binder | SPOT peptide array binding signal intensity
B1 | 300
B2 | ≤ 0
B3 | 144

Target: AgLsb1
Experiment: as above
In short: as §1

Binder | SPOT peptide array binding signal intensity
B1 | 555
B2 | 11.4
B3 | 9.25

Target: AgLsb4
Experiment: as above
In short: as §1

Binder | SPOT peptide array binding signal intensity
B1 | 4990
B2 | 2730
B3 | 25

Target: AgMyo5
Experiment: as above
In short: as §1

Binder | SPOT peptide array binding signal intensity
B1 | ≤ 0
B2 | ≤ 0
B3 | 60.5

Target: AgNbp2
Experiment: as above
In short: as §1

Binder | SPOT peptide array binding signal intensity
B1 | 302
B2 | 7.25
B3 | 4130

Target: AgRvs167
Experiment: as above
In short: as §1

Binder | SPOT peptide array binding signal intensity
B1 | 483
B2 | 47.3
B3 | 2.83

Target: AgSho1
Experiment: as above
In short: as §1

Binder | SPOT peptide array binding signal intensity
B1 | 131
B2 | 3.75
B3 | 7

Target: AgSla1-D1-D2
Experiment: as above
In short: as §1

Binder | SPOT peptide array binding signal intensity
B1 | 28
B2 | 7
B3 | 33

Target: AgSla1-D3
Experiment: as above
In short: as §1

Binder | SPOT peptide array binding signal intensity
B1 | 6.5
B2 | 0.75
B3 | 4

Target: CaAbp1-D1
Experiment: as above
In short: as §1

Binder | SPOT peptide array binding signal intensity
B1 | 470
B2 | 131
B3 | 608

Target: CaAbp1-D2
Experiment: as above
In short: as §1

Binder | SPOT peptide array binding signal intensity
B1 | 342
B2 | 155
B3 | 495

Target: CaBbc1
Experiment: as above
In short: as §1

Binder | SPOT peptide array binding signal intensity
B1 | 694
B2 | 532
B3 | 1450

Target: CaBem1-D1
Experiment: as above
In short: as §1

Binder | SPOT peptide array binding signal intensity
B1 | 10.5
B2 | 6
B3 | 122

Target: CaBzz1-D1
Experiment: as above
In short: as §1

Binder | SPOT peptide array binding signal intensity
B1 | 274
B2 | 232
B3 | 220

Target: CaBzz1-D2
Experiment: as above
In short: as §1

Binder | SPOT peptide array binding signal intensity
B1 | 224
B2 | ≤ 0
B3 | 135

Target: CaCyk3
Experiment: as above
In short: as §1

Binder | SPOT peptide array binding signal intensity
B1 | 18.5
B2 | 2.75
B3 | 161

Target: CaFus1
Experiment: as above
In short: as §1

Binder | SPOT peptide array binding signal intensity
B1 | 897
B2 | ≤ 0
B3 | 270

Target: CaHof1
Experiment: as above
In short: as §1

Binder | SPOT peptide array binding signal intensity
B1 | 1
B2 | 1.25
B3 | 0.25

Target: CaHse1
Experiment: as above
In short: as §1

Binder | SPOT peptide array binding signal intensity
B1 | 195
B2 | 2.25
B3 | 13.5

Target: CaLsb1
Experiment: as above
In short: as §1

Binder | SPOT peptide array binding signal intensity
B1 | 18.2
B2 | 0.5
B3 | 0.25

Target: CaLsb4
Experiment: as above
In short: as §1

Binder | SPOT peptide array binding signal intensity
B1 | 5220
B2 | 4150
B3 | 95.5

Target: CaMyo5
Experiment: as above
In short: as §1

Binder | SPOT peptide array binding signal intensity
B1 | 30
B2 | 3
B3 | 6.75

Target: CaNbp2
Experiment: as above
In short: as §1

Binder | SPOT peptide array binding signal intensity
B1 | 881
B2 | ≤ 0
B3 | 2950

Target: CaRvs167
Experiment: as above
In short: as §1

Binder | SPOT peptide array binding signal intensity
B1 | 1060
B2 | 125
B3 | 28.8

Target: CaRvs167-3
Experiment: as above
In short: as §1

Binder | SPOT peptide array binding signal intensity
B1 | 4
B2 | 3.25
B3 | 5.25

Target: CaSho1
Experiment: as above
In short: as §1

Binder | SPOT peptide array binding signal intensity
B1 | 400
B2 | ≤ 0
B3 | 72

Target: CaSla1-D1-D2
Experiment: as above
In short: as §1

Binder | SPOT peptide array binding signal intensity
B1 | 1030
B2 | 47
B3 | 1270

Target: CaSla1-D3
Experiment: as above
In short: as §1

Binder | SPOT peptide array binding signal intensity
B1 | 332
B2 | ≤ 0
B3 | 0.25

Target: ScAbp1
Experiment: as above
In short: as §1

Binder | SPOT peptide array binding signal intensity
B1 | 34.5
B2 | 120
B3 | 73

Target: ScBbc1
Experiment: as above
In short: as §1

Binder | SPOT peptide array binding signal intensity
B1 | 246
B2 | 7.12
B3 | 271

Target: ScBem1-D1
Experiment: as above
In short: as §1

Binder | SPOT peptide array binding signal intensity
B1 | 2
B2 | ≤ 0
B3 | 45

Target: ScBzz1-D1
Experiment: as above
In short: as §1

Binder | SPOT peptide array binding signal intensity
B1 | ≤ 0
B2 | 10.5
B3 | 56

Target: ScBzz1-D2
Experiment: as above
In short: as §1

Binder | SPOT peptide array binding signal intensity
B1 | 27
B2 | 12.5
B3 | 30.5

Target: ScCyk3
Experiment: as above
In short: as §1

Binder | SPOT peptide array binding signal intensity
B1 | 9
B2 | ≤ 0
B3 | 65

Target: ScFus1
Experiment: as above
In short: as §1

Binder | SPOT peptide array binding signal intensity
B1 | 218
B2 | 6.5
B3 | 104

Target: ScHof1
Experiment: as above
In short: as §1

Binder | SPOT peptide array binding signal intensity
B1 | 79
B2 | 0.25
B3 | ≤ 0

Target: ScHse1
Experiment: as above
In short: as §1

Binder | SPOT peptide array binding signal intensity
B1 | 127
B2 | 27.2
B3 | 779

Target: ScLsb1
Experiment: as above
In short: as §1

Binder | SPOT peptide array binding signal intensity
B1 | 287
B2 | 242
B3 | 37.2

Target: ScLsb2
Experiment: as above
In short: as §1

Binder | SPOT peptide array binding signal intensity
B1 | 629
B2 | 3.5
B3 | 370

Target: ScLsb3
Experiment: as above
In short: as §1

Binder | SPOT peptide array binding signal intensity
B1 | 5990
B2 | 4610
B3 | 808

Target: ScLsb4
Experiment: as above
In short: as §1

Binder | SPOT peptide array binding signal intensity
B1 | 2850
B2 | 2740
B3 | 31

Target: ScMyo3
Experiment: as above
In short: as §1

Binder | SPOT peptide array binding signal intensity
B1 | ≤ 0
B2 | ≤ 0
B3 | 70.5

Target: ScMyo5
Experiment: as above
In short: as §1

Binder | SPOT peptide array binding signal intensity
B1 | ≤ 0
B2 | ≤ 0
B3 | 122

Target: ScNbp2
Experiment: as above
In short: as §1

Binder | SPOT peptide array binding signal intensity
B1 | 760
B2 | 4.5
B3 | 6040

Target: ScPex13
Experiment: as above
In short: as §1

Binder | SPOT peptide array binding signal intensity
B1 | 945
B2 | 182
B3 | 50.5

Target: ScRvs167
Experiment: as above
In short: as §1

Binder | SPOT peptide array binding signal intensity
B1 | 2220
B2 | 960
B3 | 93.5

Target: ScSho1
Experiment: as above
In short: as §1

Binder | SPOT peptide array binding signal intensity
B1 | 586
B2 | ≤ 0
B3 | 271

Target: ScSla1-D1-D2
Experiment: as above
In short: as §1

Binder | SPOT peptide array binding signal intensity
B1 | 999
B2 | 20.8
B3 | 247

Target: ScSla1-D3
Experiment: as above
In short: as §1

Binder | SPOT peptide array binding signal intensity
B1 | 514
B2 | ≤ 0
B3 | 17.2

Target: SpAbp1-D1
Experiment: as above
In short: as §1

Binder | SPOT peptide array binding signal intensity
B1 | 149
B2 | 102
B3 | 90

Target: SpBbc1
Experiment: as above
In short: as §1

Binder | SPOT peptide array binding signal intensity
B1 | 14
B2 | 1
B3 | 66.5

Target: SpBzz1-D1
Experiment: as above
In short: as §1

Binder | SPOT peptide array binding signal intensity
B1 | 953
B2 | 286
B3 | 370

Target: SpBzz1-D2
Experiment: as above
In short: as §1

Binder | SPOT peptide array binding signal intensity
B1 | 2
B3 | 130

Target: SpCyk3
Experiment: as above
In short: as §1

Binder | SPOT peptide array binding signal intensity
B1 | 16
B3 | 6

Target: SpHof1
Experiment: as above
In short: as §1

Binder | SPOT peptide array binding signal intensity
B1 | 61.2
B3 | 134

Target: SpHof1-2
Experiment: as above
In short: as §1

Binder | SPOT peptide array binding signal intensity
B1 | 76.2
B3 | 25

Target: SpHof1-3
Experiment: as above
In short: as §1

Binder | SPOT peptide array binding signal intensity
B1 | 108
B3 | 148

Target: SpHse1
Experiment: as above
In short: as §1

Binder | SPOT peptide array binding signal intensity
B1 | 272
B3 | 178

Target: SpLsb1
Experiment: as above
In short: as §1

Binder | SPOT peptide array binding signal intensity
B1 | 612
B3 | 61.5

Target: SpLsb4
Experiment: as above
In short: as §1

Binder | SPOT peptide array binding signal intensity
B1 | 5580
B3 | 1750

Target: SpMyo1
Experiment: as above
In short: as §1

Binder | SPOT peptide array binding signal intensity
B1 | 61.5
B3 | 390

Target: SpNbp2
Experiment: as above
In short: as §1

Binder | SPOT peptide array binding signal intensity
B1 | 118
B3 | 440

Target: SpPex13
Experiment: as above
In short: as §1

Binder | SPOT peptide array binding signal intensity
B1 | 224
B3 | 20

Target: SpRvs167
Experiment: as above
In short: as §1

Binder | SPOT peptide array binding signal intensity
B1 | 2200
B3 | 34

Target: SpSla1-D1-D2
Experiment: as above
In short: as §1

Binder | SPOT peptide array binding signal intensity
B1 | 68
B3 | 3

Target: SpSla1-D3
Experiment: as above
In short: as §1

Binder | SPOT peptide array binding signal intensity
B1 | 173
B3 | 2
